# Vif-APOBEC3G blk = qHTS for Inhibitors of Vif-A3G Interactions: qHTS. HeLa A3G-eYFP + Vif (tagged APOBEC3G with the HIV-1 protein that degrades it), YFP fluorescence, overnight. 0.076% of 410,000 active. AID 602310, 2012. DNA dC->dU-editing enzyme APOBEC-3G (Homo sapiens), Q9HC16. Potency, µM (top dose mostly 46.1 µM), most hits filed as inhibitors; note: nearly all actives have a fitted effect of over 60% in size
#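 HeLa cells stably expressing Vif and C-terminally eYFP-tagged A3G, seeded overnight at 37 deg C, then exposed to compound by pintool overnight at 37 deg C. Rise in yellow fluorescence (Ex 488/Em 500-530, Acumen) marks blocked Vif-driven A3G degradation.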
# Vif-APOBEC3F blk = qHTS for Inhibitors of Vif-A3F Interactions: qHTS; HeLa A3F-eYFP + Vif (tagged APOBEC3F with the HIV-1 protein that degrades it), YFP fluorescence increase; Potency, µM (highest dose often 46.1 µM); 0.2% of 390,000 active; note: nearly all actives have a fitted effect of over 65% in size
#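 Fluorescence increase (Ex 488/Em 500-530) after overnight compound treatment at 37 deg C flags inhibition of Vif-driven A3F-eYFP loss in stable HeLa A3F-eYFP/Vif cells seeded overnight beforehand.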
# PLK1 PBD block = qHTS for Inhibitors of PLK1-PDB (polo-like kinase 1 - polo-box domain): Primary Screen; Serine/threonine-protein kinase PLK1 (Homo sapiens), P53350; Plk1 PBD binding of FITC phosphopeptide, fluorescence polarization; Potency, µM, usual class: inhibitors; 2.8% of 360,000 active; note: series mostly up to about 57 µM; nearly all actives have a fitted effect of over 65% in size
# VDR inhibitor = Inhibitors of the vitamin D receptor (VDR): qHTS; VDR-SRC2-3 peptide fluorescence polarization, 2 h; Potency, µM, usual class: inhibitors; 0.93% of 400,000 active; AID 504847, 2011
#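 FP read-out; VDR + SRC2-3 coactivator peptide; 23 nl compound by pintool; 2 h RT incubation; reagents held at 4 deg C, protected from light.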
# TSHR antag = Antagonists of the Thyroid Stimulating Hormone Receptor: HTS campaign; activity change, negative = inhibition, % at 11.5 µM; 0.2% of 330,000 active; TSHR-expressing cells, TSH-stimulated cAMP HTRF, 2 h; active compounds read low; AID 504810, 2011; Thyrotropin receptor (Homo sapiens), P16473;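 active = activity change below a set negative limit, meaning inhibition stronger than a set level, cut at about -70% in these data; inconclusive = activity change between two set negative limits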
# Target sequence (P16473 whole entry, looked up): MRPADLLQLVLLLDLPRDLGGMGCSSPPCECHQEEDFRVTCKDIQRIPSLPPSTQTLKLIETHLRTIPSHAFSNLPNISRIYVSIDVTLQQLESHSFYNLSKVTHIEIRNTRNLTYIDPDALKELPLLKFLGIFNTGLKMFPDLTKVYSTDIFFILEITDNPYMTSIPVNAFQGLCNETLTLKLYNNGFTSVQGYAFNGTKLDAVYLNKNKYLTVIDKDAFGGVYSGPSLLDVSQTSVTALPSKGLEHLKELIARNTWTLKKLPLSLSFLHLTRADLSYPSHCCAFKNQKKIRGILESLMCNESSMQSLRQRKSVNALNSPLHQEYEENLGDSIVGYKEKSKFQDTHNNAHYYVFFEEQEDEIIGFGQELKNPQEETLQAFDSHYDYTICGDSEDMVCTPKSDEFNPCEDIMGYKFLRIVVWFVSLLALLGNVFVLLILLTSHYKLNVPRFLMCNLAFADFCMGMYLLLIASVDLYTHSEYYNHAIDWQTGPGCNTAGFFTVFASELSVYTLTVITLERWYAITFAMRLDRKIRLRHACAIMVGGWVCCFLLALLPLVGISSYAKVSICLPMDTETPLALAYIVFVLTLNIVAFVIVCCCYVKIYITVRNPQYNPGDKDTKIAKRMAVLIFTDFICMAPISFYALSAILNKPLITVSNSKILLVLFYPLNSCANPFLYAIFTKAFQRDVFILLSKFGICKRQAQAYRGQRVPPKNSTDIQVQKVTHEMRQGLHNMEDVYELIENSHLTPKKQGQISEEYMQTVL
#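 Antagonism was scored as loss of TSH-driven cAMP in TSHR cells, stimulated with 4nM TSH (EC80) for 2 hours at 37 deg C and detected by homogeneous HTRF competition immunoassay.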
# Numbers stand for hits; 0 = inactive; ? = inconclusive; - = not tested or not shown; ! = not active in a repeat. Most compounds without a hit are left out; they make up all but 3.1% or so of the library. Unless noted, calls come from the whole dose curve; as a rule, active = well fitted curve in the direction sought with a large enough effect; inconclusive = small, poorly fitted or top-dose-only effect, or another doubt; inactive = no such curve, though single readings can be large; an effect the other way counts as inactive or inconclusive.
SMILES,Vif-APOBEC3G blk,Vif-APOBEC3F blk,PLK1 PBD block,VDR inhibitor,TSHR antag
O=C(CCCOc1ccc(Cl)cc1Cl)N/N=C/c1ccc(Cl)cc1,0,0,15µM,?,0
Cc1ccc(NC(=O)Cc2c(C(=O)O)n(C)c3ccccc23)cc1F,0,0,23.8µM,0,0
Cc1cccc(C(=O)NCC(=O)OCC(=O)c2ccc3ccccc3c2)c1,0,-,-,0,-
CN(c1ccc(/C=C/c2ccccc2)cc1)P1(=O)NCCCO1 (stereo not given),0,-,-,-,-
COc1ccc(CNC(=O)CCNS(=O)(=O)c2cc(Br)cnc2N)cc1,0,0,3.36µM,?,0
COc1ccccc1CCNc1ncnc2nc[nH]c12,0,-,-,0,-
CSCC[C@H](NC(=O)[C@H](CCCN=C(N)N)NC(=O)[C@@H]1CCCN1C(=O)[C@H](Cc1ccccc1)NC(=O)[C@H](C)NC(=O)[C@H](CC(C)C)NC(=O)[C@H](Cc1ccc(O)cc1)NC(=O)[C@H](CC(N)=O)NC(=O)[C@@H](N)CCSC)C(N)=O,-,-,-,0,-
COc1ccc(C(=O)/C=C/c2cccc(OCc3ccccc3)c2)cc1CSCC(=O)O,?,0,21µM,13µM,0
Cn1c(=O)c2c(nc(N3CCOCC3)n2Cc2c(F)cccc2Cl)n(C)c1=O,0,0,0,0,0
COC(=O)c1ccc(CN2C(=O)NC(Cc3c[nH]c4ccccc34)C2=O)cc1 (stereo not given),0,0,0,0,-98.1
Cc1ccccc1N=Cc1cc2c(cc1[N+](=O)[O-])OCO2,0,0,0,0,0
COC(=O)CN1C(=O)COc2ccc(S(=O)(=O)N3CCCC3)cc21,0,0,0,0,-135
COc1ccccc1-n1cc(-c2ccc(C)cc2)[nH]c1=S,?,0,0,0,0
Cc1cc(C)c2c(=O)n(CC(=O)NCCCN3CCOCC3)sc2n1,0,0,1.5µM,?,0
CCN(c1ccccc1)C1SC(=O)N(c2ccccc2)C1=O (stereo not given),-,-,-,0,-
C[C@@H]1CC[C@]2(C(=O)O)CC[C@]3(C)C(=CCC4[C@@]5(C)C[C@@H](O)[C@H](O)[C@@](C)(CO)C5[C@H](O)C[C@]43C)C2[C@H]1C (stereo not given in full),-,-,-,0,-
CC(=O)NC(c1ccc(C)cc1)c1cc(Cl)c2cccnc2c1O (stereo not given),0,0,0,0,0
COc1ccc(-c2nc3c(c(SCC(=O)N4CCOCC4)n2)Cc2c(CO)cnc(C)c2O3)cc1,0,0,0,0,-134.7
CC(C)(C)NC(=S)N/N=C\c1ccc(-c2ccc([N+](=O)[O-])cc2)o1,10µM,25µM,0,0,0
Cc1cnc(/C=C/c2ccc(N(C)C)cc2)cn1,0,-,-,-,-
CCOC(=O)[C@@H](C)N(C(=O)OC(C)(C)C)S(=O)(=O)N(Cc1ccccc1)[C@@H](C(=O)OC)C(C)C,0,-,-,-,-
CCc1ccc(NCc2cc3ccc(OC)cc3n(CC(=O)Nc3ccccc3OC)c2=O)cc1,0,0,-,0,-
COc1ccc2cc(C(=O)C3CCCN(C(=O)c4cnn(C(C)C)c4)C3)ccc2c1 (stereo not given),0,0,24µM,?,0
CCN(C(=O)c1cc2c(=O)n3ccccc3nc2n1C)C1CCCCC1,0,0,0,0,-122.7
COc1cc(-c2nc3ccc(C)cn3c2NCc2ccccc2)ccc1SC1CCCCC1,10µM,0,0,0,0
SMILES,Vif-APOBEC3G blk,Vif-APOBEC3F blk,PLK1 PBD block,VDR inhibitor,TSHR antag
Cc1ccc(-n2nc(C)c(C(=O)O)n2)c(C)c1,0,0,0,0,0
Cc1ccc(-n2c(N)c(C#N)c(-c3ccccc3)c(C#N)c2=O)cc1,0,0,0,0,0
O=C(O)c1cccc(S(=O)(=O)Nc2ccc3oc(=O)sc3c2)c1,0,0,?,89µM,0
[O-]/[N+](=C\c1ccco1)c1ccc(Cl)cc1,0,0,?,35.5µM,0
COc1ccc2c(c1)C(c1cc(OC)c(OC)c(OC)c1)CC(=O)O2 (stereo not given),-,-,-,0,-
C/C(=N/N=C(\C)c1ccccc1O)c1ccccc1O,0,17.8µM,0,0,0
CC(=O)Nc1ccc(S(=O)(=O)NCC(=O)NCCc2ccc(S(N)(=O)=O)cc2)cc1,0,0,0,0,0
C[C@H]1CCC[C@]2(C)C[C@H]3OC(=O)C(CN4CCCCCC4)[C@H]3C=C12 (stereo not given in full),?,0,0,0,0
COc1ccc([N+](=O)[O-])cc1NC(=O)CCN1CCOCC1,0,0,30µM,0,0
COc1cc(/C=C2/C(=N)N3N=C(C)SC3=NC2=O)ccc1OS(=O)(=O)c1ccc(C)cc1,0,0,21µM,0,0
CC(C)C(=O)N1CCc2cc(-c3csc(N)n3)ccc21,0,0,24µM,0,0
O=C(Nc1ccc2c(c1)CCC2)c1cnc(Cl)c(Cl)c1,0,0,21.2µM,0,0
Cc1sc2ccccc2[n+]1CCCC[n+]1c(C)sc2ccccc21,0,-,-,-,-
c1ccc(CSc2ccc3nnc(-c4ccccn4)n3n2)cc1,0,0,0,0,0
O=C(Cn1nc(-c2cccs2)ccc1=O)Nc1ccc(Br)cc1,0,0,0,0,0
CCOC(=O)c1cccc(OCC(O)CNCCOc2ccccc2F)c1 (stereo not given),0,0,0,0,-106
Cc1ccccc1-c1ccc2ncnc(NCCN3CCOCC3)c2c1,-,-,-,50µM,-
Cc1cc(C(=O)OCC(=O)Nc2ccc(F)c(F)c2F)c(C)o1,0,0,?,79µM,0
CCOC(=O)C1=C(CC)Nc2ccccc2N=C1NC(=O)c1ccc(S(=O)(=O)N2CCOCC2)cc1,0,0,0,0,0
COc1ccc(CNC(=O)C(=O)NCC(c2cccnc2)N2CCN(c3ccccc3)CC2)cc1 (stereo not given),0,0,-,0,-
COc1cccc(/C=C/C(=O)OCC(=O)NCCC2=CCCCC2)c1,0,?,8.4µM,?,0
COc1cc(/C=C(\C#N)C(=O)Nc2cccc(C(=O)O)c2)ccc1OCc1ccc(Cl)cc1,0,0,0,0,0
NC(=O)N/N=C/c1c(F)c(F)c(F)c(F)c1F,0,0,21µM,25µM,0
COc1ccc(C(=O)Nc2sc3c(c2C(=O)O)CC(C)(C)OC3)cc1,0,0,0,0,0
CCCN(CCC)C(=O)Cn1c(=O)n(-c2cccc(C(F)(F)F)c2)c(=O)c2c(C)c(C)sc21,-,-,-,0,-
COc1cc2c(cc1OC)-c1cc3cc(OC)c(OC)cc3c(=O)n1CC2,-,-,-,0,-
CC(=O)c1cccc(OCc2cc(C(=O)N(C)CCc3ccccn3)no2)c1,0,0,0,0,0
N=c1n(CCN2CCCC2)c2ccccc2n1CC(O)c1ccc(Cl)c(Cl)c1 (stereo not given),?,0,23.8µM,0,0
Cc1nc(Sc2nnnn2C2CC2)c2c(-c3ccccc3)csc2n1,0,-,-,-,-

# Source: PubChem BioAssay (National Center for Advancing Translational Sciences (NCATS))
